# Results taken from PubChem BioAssay AID1851 (National Center for Advancing Translational Sciences (NCATS), 2009).
# Values joined by “and” are separate entries in the source; they are usually repeats but may differ in a detail not shown here. Equal entries are not always repeated. The campaign covered roughly 16,000 compounds. About 5,700 (36%) were called active. Roughly 24% stayed inconclusive and do not appear here. Calls come from the whole dose curve; as a rule, active = well fitted curve in the direction sought with a large enough effect; inconclusive = small, poorly fitted or top-dose-only effect, or effect the other way; inactive = no such curve, though single readings can be large or run the other way. Some of the results follow.
# Target: Cytochrome P450 1A2 (Homo sapiens) (UniProt P05177)
# Experiment: Cytochrome panel assay with activity outcomes
# Settings: recombinant CYP, pro-luciferin dealkylation, luminescence, p450-cyp1a2; series mostly up to 57.1 µM; activity, negative = inhibition: at the top concentration
# % is set by controls: 0 for no effect and ±100 for the full control effect.
# Cytochrome P450 1A2 (Homo sapiens), sequence (P05177 whole entry, looked up): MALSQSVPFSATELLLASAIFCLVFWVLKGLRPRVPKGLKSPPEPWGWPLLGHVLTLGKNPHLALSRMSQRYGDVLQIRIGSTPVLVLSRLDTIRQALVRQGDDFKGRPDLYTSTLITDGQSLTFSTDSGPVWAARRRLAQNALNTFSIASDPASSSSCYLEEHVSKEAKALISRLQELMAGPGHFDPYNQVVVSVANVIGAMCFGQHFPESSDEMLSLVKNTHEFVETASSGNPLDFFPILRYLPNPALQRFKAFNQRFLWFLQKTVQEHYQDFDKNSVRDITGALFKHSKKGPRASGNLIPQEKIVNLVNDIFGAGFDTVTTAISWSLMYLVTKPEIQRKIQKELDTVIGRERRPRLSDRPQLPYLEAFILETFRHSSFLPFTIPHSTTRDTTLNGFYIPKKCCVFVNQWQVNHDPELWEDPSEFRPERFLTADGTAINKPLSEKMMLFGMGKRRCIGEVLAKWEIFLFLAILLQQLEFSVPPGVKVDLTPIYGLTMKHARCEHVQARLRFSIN
SMILES,"activity, negative = inhibition",AC50
CC[N+](CC)(CC)CCOc1cccc(OCC[N+](CC)(CC)CC)c1OCC[N+](CC)(CC)CC,10.9% (inactive),–
COCCNC(=O)Cn1cnc2ccc(S(=O)(=O)N3CCC(C)CC3)cc2c1=O,-6.54% (inactive),–
CCOC(=O)c1nnn(-c2nonc2N)c1-c1ccc(C)cc1,–,0.891 µM (active)
CCCCOC(=O)c1cc2c(cn1)[nH]c1ccccc12,–,0.158 µM (active)
Cc1sc(NC(=O)c2ccc(OCC(C)C)cc2)c(C(N)=O)c1-c1ccc(Cl)cc1Cl,5.63% (inactive),–
CCOC(=O)c1c(NC(=O)/C=C/c2ccc3c(c2)OCO3)sc(C)c1C,–,inactive
COc1ccccc1-c1cc(NCc2cccc(C)c2)ncn1,–,1.58 µM (active)
COc1cc([C@H](O)CO)ccc1O,-7.89% (inactive),–
CCOC(=O)c1cc(NC(=O)c2ccc(C)cc2)c(=O)oc1-c1ccccc1,-24.4% (inactive),–
CCC(C)N1C(=O)S/C(=C/c2ccc(Sc3nc4ccccc4[nH]3)o2)C1=O (configuration not stated),–,2 µM (active)
Cc1ccc(S(=O)(=O)NCCn2c(C)cc3ccccc32)cc1,–,15.8 µM (active)
CC(C)n1c(=O)c2c(O)cc(=O)oc2c2ccccc21,–,5.01 µM (active)
CN(C)CCNC(=O)c1cc(Br)ccc1Cl,–,11.2 µM (active)
CC(C)Cn1c(-c2nn(C)cc2Cl)n[nH]c1=S,–,25.1 µM (active)
CCOc1ccc(-c2nnn(CC(=O)Nc3cc(OC)ccc3OC)n2)cc1OCC,-12.8% (inactive),–
O=C(O)CCSC1=NCCN1,-7.93% [at 11.4 µM] (inactive),–
COc1ccc(C(=O)N2CCC3(CCCN(Cc4ccncc4)C3)CC2)cc1,-27.8% (inactive),–
CC(C)C(=O)c1c(C(C)C)nn2ccccc12,–,0.631 µM (active)
COc1cccc(NC(=O)CSc2nc3c(c(-c4ccco4)c2C#N)CCCC3)c1,-1.32% (inactive),–
O=C(O)[C@@H](c1ccccc1)[C@@H](C(=O)O)c1ccccc1,-12% [at 2.29 µM] (inactive),–
Cc1cc(NC(=O)CCCC(=O)OCC(F)(F)C(F)F)cc(C)c1C(=O)O,11.5% (inactive),–
O=C1CCCC=C1[C@@H](O)C1CCCCC1,-1.29% [at 11.4 µM] (inactive),–
COc1cccc(-c2cncnc2NCc2cccnc2)c1,–,0.794 µM (active)
Cc1ccc(NC(=O)CN2C(=O)N/C(=C/c3ccc(C)o3)C2=O)cc1,2.74% (inactive),–
COCC(=O)N1CCC2(CCN(Cc3ccccc3OC)CC2)CC1,13.3% (inactive),–

SMILES,"activity, negative = inhibition",AC50
O=c1[nH]c2ccccc2c2ccccc12,–,0.251 µM (active)
CCc1sc(-c2c(C#N)c(N)nc3c2CCCCCC3)cc1[N+](=O)[O-],–,2 µM (active)
O=C(Cc1ccc(Br)cc1)OCC(=O)c1ccc2c(c1)OCCO2,–,12.6 µM (active)
C/C(CCN1CCCc2nc(C)c(C)cc21)=N\OC[C@@H](C)[C@H](OCc1ccccc1)C(C)C,-3.05% [at 11.4 µM] (inactive),–
COc1ccc(/C(O)=C2/C(=O)C(=O)N(Cc3cccnc3)C2c2ccco2)cc1OC (configuration not stated),5.59% (inactive),–
Cc1ccc(-c2nn3c(C)nnc3c3ccccc23)cc1S(=O)(=O)NCCN1CCOCC1,-16.7% (inactive),–
N#Cc1cccc(-c2cc(-n3ccnc3)ncn2)c1,–,0.126 µM (active)
CCCc1cc2c(cc1NC(=O)c1ccccc1Cl)OCO2,–,2.51 µM (active)
Cc1cccc(OCC(=O)NNC(=O)CSc2ncc(C#N)c(N)n2)c1,-11.1% (inactive),–
Cn1c(=O)c(-c2ccccc2)nc2cnc(N3CCOCC3)nc21,–,2 µM (active)
CC(=O)Nc1ccc(S(=O)(=O)NCC2CCC(C(=O)N3CCN(c4ccccn4)CC3)CC2)cc1 (configuration not stated),-14.1% (inactive),–
COc1cc2c3cc1Oc1cc(ccc1O)C[C@@H]1c4c(cc(OC)c(O)c4Oc4ccc(cc4)C[C@H]3[N+](C)(C)CC2)CC[N+]1(C)C,-5.47% [at 11.4 µM] (inactive),–
COc1ccc2[nH]cc(CCNc3nc(-c4cccnc4)nc4ccccc34)c2c1,–,0.501 µM (active)
O=C(/C=C/c1ccccc1)NNC(=O)c1cccnc1,-8.85% (inactive),–
CN(C)c1ccc(-c2cncnc2NCc2ccccc2)cc1,–,1 µM (active)
COc1ccc(CCNC[C@H](O)c2ccc(O)cc2)cc1OC,-7.59% (inactive),–
O=C(O)CN1CCN(Cc2ccc(F)cc2Cl)C1=O,–,5.62 µM (active)
O=C(O)/C=C\[C@H](O)c1ccc(Cl)cc1,-18% (inactive),–
CC[C@]1(O)C[C@H]2CN(CCc3c([nH]c4ccccc34)[C@](C(=O)OC)(c3cc4c(cc3OC)N(C=O)[C@H]3[C@@](O)(C(=O)OC)[C@H](OC(C)=O)[C@@]5(CC)C=CCN6CC[C@]43[C@H]65)C2)C1,-7.42% (inactive),–
N#Cc1cc(-c2ccc(Cl)cc2)cnc1Sc1ccc(F)cc1,–,0.112 µM (active)
COc1ccc2[nH]cc(CCNc3ncncc3-c3cccnc3)c2c1,–,0.316 µM (active)
Clc1ccc(Cn2c(CN3CCCC3)nc3ccccc32)cc1,–,10 µM (active)
COc1ccc(CNc2ccnc(-c3c(C)noc3C)n2)c(OC)c1,–,1.26 µM (active)
CCn1c2ccc(Cl)cc2c2nc3ccccc3nc21,–,0.501 µM (active)
CS(=O)(=O)N1CCC2(CCCN(C(c3ccccc3)c3ccccc3)C2)CC1,-13.9% (inactive),–

SMILES,"activity, negative = inhibition",AC50
Cc1noc(C)c1-c1cc(N2CCN(C)CC2)ncn1,–,10 µM (active)
Cc1ccccc1-n1ncc2c(SCC(=O)N3c4ccccc4CC3C)ncnc21 (configuration not stated),-27.5% (inactive),–
COC(=O)C1C(=O)C2=C(CC1C)NC(=O)CC2c1cccc(C)c1 (configuration not stated),-28.9% (inactive),–
c1nc(N2CCNCC2)c2cc(-c3ccc4c(c3)OCO4)ccc2n1,–,2 µM (active)
CN1CCN(c2nc(-c3cccc(C#N)c3)nc3ccccc23)CC1,–,1.58 µM (active)
Cn1c(=S)c2[nH]c(SCCCc3ccccc3)nc2n(C)c1=O,–,3.16 µM (active)
NC(N)=NC(=O)c1nc(Cl)c(N2CCCCCC2)nc1N,–,1 µM (active)
CCCc1nnc(SCC(=O)O)n1/N=C/c1ccc2c(c1)OCO2,–,15.8 µM (active)
CC(C)N(CCNC(=O)C1CCN(S(=O)(=O)N2CCOCC2)CC1)Cc1ccccc1,-8.41% (inactive),–
O=C(Nc1cccc(NC(=O)c2ccccc2[N+](=O)[O-])n1)c1ccccc1[N+](=O)[O-],–,8.91 µM (active)
Cc1cnn(-c2ccc3nnc(-c4ccc(Cl)cc4)n3n2)c1,–,0.398 µM (active)
O=C1C[C@@H](O)[C@@H](O)[C@H]2[C@@H]3C(=O)N(C[C@@H]4CCCO4)C(=O)[C@@H]3CC[C@H]12,-4.6% [at 11.4 µM] (inactive) and -8.21% [at 11.4 µM] (inactive),–
Cc1nn(CCc2n[nH]c(=S)n2-c2ccc(F)c(Cl)c2)c(C)c1[N+](=O)[O-],-3.99% (inactive),–
CC(C)(C)N1C(=O)[C@H]2[C@@H]3[C@H](O)[C@H](O)CC(=O)[C@H]3CC[C@H]2C1=O,-8.79% [at 11.4 µM] (inactive) and -4.69% [at 11.4 µM] (inactive),–
c1ccc(C2OCC3(CO2)COC(c2ccccc2)OC3)cc1 (configuration not stated),-11.4% (inactive),–
NS(=O)(=O)Cc1noc2ccccc12,-5.73% (inactive),–
CC(=O)NCCNc1nc(-c2cccc(NS(C)(=O)=O)c2)nc2ccccc12,–,15.8 µM (active)
COc1ccc(C(=O)NC2(C(F)(F)F)C(=O)Nc3c2c(=O)[nH]c(=O)n3CCc2ccc(OC)c(OC)c2)cc1 (configuration not stated),-2.71% (inactive),–
Cc1nnc(SCC(=O)N2CC(=O)Nc3ccccc32)n1Cc1ccccc1,2.82% (inactive),–
Nc1ccc(N2CCN(C(=O)c3ccco3)CC2)cc1,16.2% (inactive),–
COc1cc(C2C(=O)N(C3CCCC3)CC(=O)N2Cc2ccco2)ccc1OC(C)C (configuration not stated),-9.22% (inactive),–
C[C@@]1(O)CCOC(=O)C1,-3.08% [at 25.6 µM] (inactive),–
Cc1ccc(/C=C/C(=O)NC(=S)Nc2ccccc2C(=O)NC2CCCCC2)cc1,-16.9% (inactive),–
c1ccc(-c2nnc(SCCC3OCCCO3)o2)cc1,–,1.78 µM (active)
CN(C(=O)c1c(O)c2ccccc2n(C)c1=O)c1ccccc1,-1.04% (inactive),–

SMILES,"activity, negative = inhibition",AC50
CC[C@H](C)[C@@H]1O[C@]2(CC[C@@H]1C)C[C@H]1C[C@H](CC=C(C)[C@@H](O[C@H]3C[C@H](OC)[C@H](O[C@H]4C[C@H](OC)[C@H](O)[C@H](C)O4)[C@H](C)O3)[C@@H](C)C=CC=C3CO[C@@H]4[C@@H](O)C(C)=C[C@H](C(=O)O1)[C@@]34O)O2,-8.74% (inactive),–
O=C(OCc1nc2ccccc2s1)c1ccc(Br)s1,–,3.16 µM (active)
Cc1c(/N=C/c2ccco2)n(Cc2ccccc2)c2ccccc12,–,1.12 µM (active)
CO[C@@H]1COC(=O)CC=C[C@@H](C)[C@@H]2C=C[C@@H](O)[C@@H](COC(=O)C/C=C\[C@H]1C)O2,-5.43% [at 11.4 µM] (inactive),–
COc1cccc(Cn2c(=O)c(-c3cccs3)nc3cncnc32)c1,–,5.01 µM (active)
CCCc1c(O)c2ccccc2n(-c2ccccc2)c1=O,–,14.1 µM (active)
C/C(CCN1CCCCc2nc(C)c(C)cc21)=N\O[C@@H](C)c1cc(-c2c(C)cc(C)cc2C)no1,2.23% [at 11.4 µM] (inactive),–
Cc1nc(N=Nc2cc(S(=O)(=O)O)ccc2S(=O)(=O)O)c(COP(=O)(O)O)c(C=O)c1O,-11.6% (inactive),–
COc1ncc2nc(CCc3ccccc3)c(=O)n(C)c2n1,–,5.01 µM (active)
COc1ccc(N2CCN(C(=S)Nc3cc(C)cc(C)c3)CC2)cc1,-5.23% (inactive),–
Cc1noc(C)c1-c1nc(Nc2ccc(F)cc2)c2ccccc2n1,–,0.251 µM (active)
O=C(NCC1CCCO1)c1ccc2c(=O)n(Cc3ccco3)c(SCC(=O)N3CCCC3)nc2c1 (configuration not stated),-4.77% (inactive),–
COc1ccccc1CNc1cc(-c2ccccc2OC)ncn1,–,2.51 µM (active)
Cc1cc(C)cc(-n2nnnc2-c2cn(C)nc2C(F)(F)F)c1,-26.4% (inactive),–
Cc1ccc(CSc2nnc3c(n2)OC2(Nc4ccccc4-3)C(=O)Nc3ccc(F)cc32)cc1 (configuration not stated),–,14.1 µM (active)
C=C(C)COc1ccc(-c2n[nH]c(C)c2-c2ccc(OC)cc2)c(O)c1,–,14.1 µM (active)
O=S(=O)(C[C@H](O)C(Cl)(Cl)Cl)NNc1ccccc1,0.811% [at 2.29 µM] (inactive),–
CN(C)c1ncc2nc(-c3cccs3)c(=O)n(-c3ccccc3)c2n1,–,31.6 µM (active)
CCOCCCN1C(=O)CN(C2CCCCC2)C(=O)C1c1ccc(OCC)c(OC)c1 (configuration not stated),1.09% (inactive),–
CS(=O)c1ccc(-c2nc(-c3ccc(F)cc3)c(-c3ccncc3)[nH]2)cc1 (configuration not stated),–,0.631 µM (active)
CN(C)c1ncc2ncc(=O)n(CCC#N)c2n1,–,12.6 µM (active)
Cc1ccc(Sc2ccc(NC(=O)c3ccc(S(C)(=O)=O)cc3Cl)cc2)cc1,3.32% (inactive),–
